In PubChem BioAssay (EPA / NIEHS):
Records with an inconclusive call do not appear. The source holds several records for some structures; these can differ, active in one and inactive in another. Calls of active or inactive are those of the source. The calls were made as follows: active = hit-call score of the fitted dose curve at least 0.9, where 1 is the maximum; inconclusive = response in the unintended direction; inactive = score below 0.9.

How the values were obtained:
[1] = TOX21_p53_BLA_p4_viability: Viability Assessment in the Tox21 HCT-116 p53 Agonism Beta-lactamase Assay, Phase 4 (AID 2283597);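 also: hits lower the luminescence signal meaning cytotoxicity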
In short: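 We seeded HCT116 p53 reporter cells at 4000/well and waited 5 h. We then added compounds in DMSO at a 217-fold dilution and incubated for 16 h. Viability was read as CellTiter-Glo luminescence after 30 min at RT.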

[2] = TOX21_p53_BLA_p5_viability: Viability Assessment in the Tox21 HCT-116 p53 Agonism Beta-lactamase Assay, Phase 5 (AID 2283600)
In short: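 Compounds, pinned from DMSO at 217-fold dilution, were left on the cells for 16 h. The viability endpoint was ATP content measured by CellTiter-Glo luminescence, where falling signal reflects cytotoxicity.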

[3] = Tanguay_ZF_120hpf_MORT_legacy: (Legacy) Oregon State University Tanguay Lab 120 Hour Post-fertilization zebrafish Assay for Mortality (AID 2283633);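 as to AC50: fitted as increase in binary mortality versus DMSO negative control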
In short: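 Brightfield scoring of embryo death (binary) at 24 and 120 hpf; static exposure 6–120 hpf, 28C, sealed and foil-covered. Pronase-dechorionated 5D wild-type larvae, single embryo per well. DMSO 0.64% v/v; trimethyltin chloride 5uM positive control.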

[4] = Tanguay_ZF_120hpf_YSE_legacy: (Legacy) Oregon State University Tanguay Lab 120 Hour Post-fertilization zebrafish Assay for Yolk Sac Edema (AID 2283634)
In short: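 Binary brightfield scoring of yolk sac edema at 120 hpf; DMSO baseline, gain-of-signal fitting. Dechorionated 5D larvae, one per well, static exposure 6–120 hpf, 28C, 0.64% DMSO. Dead embryos not scored.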

[5] = Tanguay_ZF_120hpf_AXIS_legacy: (Legacy) Oregon State University Tanguay Lab 120 Hour Post-fertilization zebrafish Assay for Body Axis Malformation (AID 2283635);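 as to AC50: potency for an increased fraction of larvae scored with body axis malformation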
In short: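 Embryos: 5D wild-type, pronase-dechorionated 4 hpf; static exposure 6–120 hpf, 28C, sealed, dark, 1 embryo/well, 0.64% DMSO. 120 hpf axis malformation scored present/absent; dead embryos excluded. Analysed as gain of signal vs DMSO.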

[6] = Tanguay_ZF_120hpf_SNOU_legacy: (Legacy) Oregon State University Tanguay Lab 120 Hour Post-fertilization zebrafish Assay for Snout Malformation (AID 2283637)
In short: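 Tropical 5D wild-type zebrafish embryos, dechorionated with pronase at 4 hpf, were exposed singly from 6 hpf to 120 hpf statically at 28C in 0.64% DMSO. Snout malformation was scored present/absent by brightfield microscopy, fitted against DMSO.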

[7] = Tanguay_ZF_120hpf_JAW_legacy: (Legacy) Oregon State University Tanguay Lab 120 Hour Post-fertilization zebrafish Assay for Jaw Malformation (AID 2283638)
In short: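 Binary jaw-malformation calls at 120 hpf by brightfield imaging; DMSO (0.64% v/v) = baseline. Embryos: 5D wild-type, pronase-dechorionated, one per well from 6 hpf, static exposure, 28C, sealed, dark.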

[8] = Tanguay_ZF_120hpf_PE_legacy: (Legacy) Oregon State University Tanguay Lab 120 Hour Post-fertilization zebrafish Assay for Pericardial Edema (AID 2283640)
In short: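 Static waterborne exposure, 5D wild-type embryos, 28C, to 120 hpf; final DMSO 0.64% (vol/vol). Binary PE call at 120 hpf by brightfield; fitted upward vs DMSO baseline. 5uM trimethyltin chloride as positive control.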

[9] = Tanguay_ZF_120hpf_BRAI_legacy: (Legacy) Oregon State University Tanguay Lab 120 Hour Post-fertilization zebrafish Assay for Brain Malformation (AID 2283641)
In short: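 Read-out: binary brain morphology call at 120 hpf (brightfield), fitted in gain-of-signal direction vs DMSO. Wild-type Tropical 5D embryos, static exposure, 28C, 0.64% DMSO final; 5uM trimethyltin chloride as positive control.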

[10] = Tanguay_ZF_120hpf_SOMI_legacy: (Legacy) Oregon State University Tanguay Lab 120 Hour Post-fertilization zebrafish Assay for Somite Malformation (AID 2283647)
In short: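 Binary brightfield scoring of somite defects at 120 hpf in 5D wild-type larvae; one dechorionated embryo per well, static exposure from 6 hpf, 28C, sealed and dark. Final DMSO 0.64%; trimethyltin chloride 5uM positive control.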

[11] = Tanguay_ZF_120hpf_PFIN_legacy: (Legacy) Oregon State University Tanguay Lab 120 Hour Post-fertilization zebrafish Assay for Pectoral Fin Malformation (AID 2283648);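 also: each larva judged yes or no for fin defect by brightfield with dead larvae skipped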
In short: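 Tropical 5D wild-type embryos, dechorionated with pronase at 4 hpf, were placed singly in wells at 6 hpf and statically exposed until 120 hpf at 28C, sealed and dark, with 0.64% (vol/vol) final DMSO; pectoral fin malformation scored present/absent.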

[12] = Tanguay_ZF_120hpf_PIG_legacy: (Legacy) Oregon State University Tanguay Lab 120 Hour Post-fertilization zebrafish Assay for Pigmentation Malformation (AID 2283650)
In short: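 Tropical 5D wild-type zebrafish embryos, dechorionated with pronase at 4 hpf, were exposed singly from 6 hpf to 120 hpf statically at 28C in sealed, dark plates with 0.64% DMSO; pigmentation scored present/absent by brightfield microscopy, fitted against DMSO.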

[13] = Tanguay_ZF_120hpf_CIRC_legacy: (Legacy) Oregon State University Tanguay Lab 120 Hour Post-fertilization zebrafish Assay for Circulatory Malformation (AID 2283651)
In short: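 Read-out: presence or absence of circulatory malformation at 120 hpf, scored by brightfield microscopy, fitted in the gain-of-signal direction against DMSO baseline. Wild-type 5D larvae were exposed from 6 hpf after enzymatic chorion removal.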

[14] = target: Cellular tumor antigen p53 (Homo sapiens) (UniProt P04637); experiment: TOX21_p53_BLA_p3_ratio: Tox21 HCT-116 p53 Agonism Beta-lactamase Assay, Ratio, Phase 3 (AID 2283596)
Sequence of Cellular tumor antigen p53 (Homo sapiens) (P04637 whole entry, looked up): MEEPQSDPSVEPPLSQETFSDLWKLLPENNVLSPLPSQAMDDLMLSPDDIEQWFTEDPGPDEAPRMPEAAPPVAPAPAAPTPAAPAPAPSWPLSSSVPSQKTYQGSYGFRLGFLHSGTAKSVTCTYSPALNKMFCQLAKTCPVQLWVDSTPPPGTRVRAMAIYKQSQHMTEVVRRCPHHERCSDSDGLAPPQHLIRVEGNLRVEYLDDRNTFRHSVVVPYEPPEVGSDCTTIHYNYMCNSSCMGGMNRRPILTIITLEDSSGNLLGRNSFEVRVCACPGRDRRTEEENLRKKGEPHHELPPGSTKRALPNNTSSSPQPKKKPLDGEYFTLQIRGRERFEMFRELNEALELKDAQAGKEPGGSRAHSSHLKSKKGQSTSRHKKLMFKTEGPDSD
In short: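 HCT116 p53-bla cells (4000/well) given compound in DMSO (217-fold dilution) after 5 h, incubated 16 h at 37C. CCF4-AM substrate 2 h at room temperature; 460/530 nm emission ratio, gain fitted against DMSO.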

[15] = target: Cellular tumor antigen p53 (Homo sapiens) (UniProt P04637); experiment: TOX21_p53_BLA_p5_ratio: Tox21 HCT-116 p53 Agonism Beta-lactamase Assay, Ratio, Phase 5 (AID 2283599)
In short: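 HCT-116 cells carrying a p53-inducible beta-lactamase reporter were seeded at 4000 cells/well and dosed after 5 h with compound in DMSO (217-fold dilution). After 16 h at 37C, CCF4-AM substrate was added for 2 h, and the 460/530 nm emission ratio was scored as gain-of-signal versus DMSO.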

[16] = Tanguay_ZF_120hpf_EYE_legacy: (Legacy) Oregon State University Tanguay Lab 120 Hour Post-fertilization zebrafish Assay for Eye Malformation (AID 2283636)
In short: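 Dechorionated wild-type Tropical 5D zebrafish embryos were exposed statically from 6 hpf, one per well, to 120 hpf at 28C in sealed, foil-covered plates with 0.64% DMSO. Eye malformation was scored present/absent by brightfield microscopy against DMSO controls.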

[17] = Tanguay_ZF_120hpf_OTIC_legacy: (Legacy) Oregon State University Tanguay Lab 120 Hour Post-fertilization zebrafish Assay for Otic Vesicle Malformation (AID 2283639)
In short: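 Embryos from 5D wild-type adults exposed in plates; DMSO 0.64% v/v final. Sealed, light-protected, 28C, static to 120 hpf. Otic vesicle malformation recorded as binary endpoint; gain-of-signal fitted vs DMSO.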

[18] = target: Cellular tumor antigen p53 (Homo sapiens) (UniProt P04637); experiment: TOX21_p53_BLA_p4_ratio: Tox21 HCT-116 p53 Agonism Beta-lactamase Assay, Ratio, Phase 4 (AID 2283601)
In short: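 HCT116 cells carrying an inducible beta-lactamase reporter were plated at 4000 cells/well, rested 5 h, then exposed to compounds in DMSO (217-fold dilution) for 16 h at 37C. CCF4-AM substrate was loaded 2 h at room temperature; 460/530 nm emission ratio scored gain-of-signal versus DMSO.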

[19] = Tanguay_ZF_120hpf_CFIN_legacy: (Legacy) Oregon State University Tanguay Lab 120 Hour Post-fertilization zebrafish Assay for Caudal Fin Malformation (AID 2283649)
In short: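 Dechorionated 5D wild-type zebrafish, static exposure 6–120 hpf, 28C, sealed and dark, 0.64% v/v DMSO final. Binary fin-malformation call at 120 hpf, brightfield; gain of signal vs DMSO baseline.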

Measured: AC50

O=C1C2CC=CCC2C(=O)N1SC(Cl)(Cl)Cl (centres undefined)
active: [1] 18.1 µM | [3] 25.1 µM
inactive: [1] | [2] | [4] | [5] | [6] | [7] | [8] | [9] | [10] | [11] | [12] | [13]

CS(=O)(=O)c1ccc(C(=O)C2C(=O)CCCC2=O)c([N+](=O)[O-])c1
not listed: [18] | [19]
inactive: all other assays above

COP(=S)(OC)Oc1ccc([N+](=O)[O-])c(C)c1
not listed: [14] | [15] | [18] | [19]
inactive: all other assays above

CCSC(=O)N1CCCCCC1
not listed: [1] | [8] | [15] | [17] | [18] | [19]
inactive: all other assays above

CCOC(=O)C(C)OC(=O)c1cc(Oc2ccc(C(F)(F)F)cc2Cl)ccc1[N+](=O)[O-] (centres undefined)
not listed: [6] | [7] | [12] | [15] | [17] | [18] | [19]
inactive: all other assays above

Cc1ccc(N=CN(C)C=Nc2ccc(C)cc2C)c(C)c1
not listed: [7] | [13] | [17] | [19]
inactive: all other assays above

CCCN(CC)CC1COC2(CCC(C(C)(C)C)CC2)O1 (centres undefined)
not listed: [14] | [15] | [18] | [19]
inactive: all other assays above

CC(C)N1C(=O)N(c2ccccc2)CSC1=NC(C)(C)C
active: [1] 71.3 µM | [2] 69 µM | [18] 87.2 µM
not listed: [9] | [13] | [15] | [17] | [19]
inactive: all other assays above

CC(C)C1(C)N=C(c2ncccc2C(=O)O)NC1=O (centres undefined)
not listed: [10] | [13] | [17]
inactive: all other assays above

COc1cc(OC)nc(NC(=O)NS(=O)(=O)c2ncccc2OCC(F)(F)F)n1
not listed: [2] | [14] | [18]
inactive: all other assays above

COP(=S)(OC)SCn1nnc2ccccc2c1=O
active: [5] 17.3 µM
not listed: [10] | [11] | [15] | [17] | [18] | [19]
inactive: all other assays above

CCNP(=S)(OC)O/C(C)=C/C(=O)OC(C)C (centres undefined)
not listed: [2] | [10] | [15] | [17] | [18] | [19]
inactive: all other assays above

Nc1c(Cl)c(F)nc(OCC(=O)O)c1Cl
not listed: [1] | [5] | [9] | [11] | [18] | [19]
inactive: all other assays above

COC(=O)N(C(=O)N1CO[C@@]2(C(=O)OC)Cc3cc(Cl)ccc3C2=N1)c1ccc(OC(F)(F)F)cc1
not listed: [5] | [14] | [18]
inactive: all other assays above

N#Cc1c[nH]cc1-c1cccc2c1OC(F)(F)O2
active: [14] 8.51 µM | [3] 25.9 µM
not listed: [15] | [17] | [18] | [19]
inactive: all other assays above

OC(c1ccc(Cl)cc1)(c1ccc(Cl)cc1)C(Cl)(Cl)Cl
inactive: [18] | [3] | [6] | [7] | [8] | [9] | [11] | [12] | [13]
active: [1] 86.7 µM | [15] 89.8 µM | [2] 71 µM

CC1(C)C(C(=O)OC(C#N)c2cccc(Oc3ccccc3)c2)C1(C)C (centres undefined)
not listed: [14] | [15] | [18] | [19]
inactive: all other assays above
